# Among all 310,000 compounds or so, about 14,000 (4.5%) showed an effect of 50% or more. The effect is printed as a negative number. This excerpt belongs to a sample that is enriched for strong results.
# Target: human ether-à-go-go-related gene (hERG) potassium channel (human, UniProt Q12809)
# Test: primary screen, population patch clamp on CHO cells stably expressing hERG; higher = less effect of the substance
# 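Note: peak tail current of the secondary pulse compared with the same well before compound.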
# Sequence of human ether-à-go-go-related gene (hERG) potassium channel (Q12809 whole entry, looked up): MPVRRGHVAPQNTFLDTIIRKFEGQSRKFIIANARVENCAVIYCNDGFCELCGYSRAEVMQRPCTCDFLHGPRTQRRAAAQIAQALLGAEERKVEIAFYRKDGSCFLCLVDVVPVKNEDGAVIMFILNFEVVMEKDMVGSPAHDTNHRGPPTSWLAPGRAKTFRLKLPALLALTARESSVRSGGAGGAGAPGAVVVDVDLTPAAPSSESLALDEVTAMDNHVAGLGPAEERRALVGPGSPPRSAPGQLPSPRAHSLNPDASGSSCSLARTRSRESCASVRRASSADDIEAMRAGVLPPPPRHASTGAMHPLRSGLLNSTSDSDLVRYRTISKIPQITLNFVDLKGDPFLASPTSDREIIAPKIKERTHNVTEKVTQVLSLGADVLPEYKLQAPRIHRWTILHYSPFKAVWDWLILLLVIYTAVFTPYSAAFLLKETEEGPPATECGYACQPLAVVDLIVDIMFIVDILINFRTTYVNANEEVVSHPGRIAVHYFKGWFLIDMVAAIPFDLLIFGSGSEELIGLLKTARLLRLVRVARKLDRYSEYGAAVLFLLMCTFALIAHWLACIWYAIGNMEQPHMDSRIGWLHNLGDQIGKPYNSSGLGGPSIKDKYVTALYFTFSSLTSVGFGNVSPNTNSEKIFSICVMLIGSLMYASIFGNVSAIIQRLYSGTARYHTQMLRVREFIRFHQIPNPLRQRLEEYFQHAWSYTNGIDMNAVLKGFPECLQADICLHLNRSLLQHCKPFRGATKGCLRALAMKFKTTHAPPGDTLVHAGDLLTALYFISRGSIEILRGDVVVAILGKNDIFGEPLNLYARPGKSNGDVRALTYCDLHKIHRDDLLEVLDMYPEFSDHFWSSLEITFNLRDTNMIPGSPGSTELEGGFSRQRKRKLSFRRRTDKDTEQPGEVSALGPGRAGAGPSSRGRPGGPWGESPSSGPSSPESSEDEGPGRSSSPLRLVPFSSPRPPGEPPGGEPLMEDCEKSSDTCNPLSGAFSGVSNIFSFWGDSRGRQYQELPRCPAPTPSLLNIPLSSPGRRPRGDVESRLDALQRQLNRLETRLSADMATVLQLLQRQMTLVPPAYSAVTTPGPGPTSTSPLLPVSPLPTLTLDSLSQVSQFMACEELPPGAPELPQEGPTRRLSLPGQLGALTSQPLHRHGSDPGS
row,Compound,"hERG current change (%, negative = inhibition) at 10uM [%]"
1,COC(=O)C1=C(C(=O)OC)[C@@H]2N(C)c3ccc(OC)cc3[C@@]23C[C@@H](C(=O)OC)N(C(=O)c2ccc(Br)cc2)C3=N1,-17.7
2,O=C(NCC(=O)N1CCN(C(=O)c2ccco2)CC1)c1ccc(Cl)cc1,-34.1
3,CCOCCOc1nc(C)cc(C)c1S(=O)(=O)c1ccccc1C,-4.15
4,O=C(c1ccc(C(F)(F)F)cc1)C1CCCN(C(=O)CN2CCCC2=O)C1 (stereo not shown),0.525
5,CC(=O)Nc1cc(C(=O)N2CCc3ccccc3C2)ccc1Sc1ccc(Cl)cc1,-45
6,CCCCC(=O)Nc1ccc(C(=O)N2CCN(C)CC2)cc1,6.41
7,COc1ccc(CN2CCN(CC=C(C)C)C(CCO)C2)cc1Cn1cccn1 (stereo not shown),-31.2
8,CCCCCOc1ccc(CSC(=N)N)cc1[N+](=O)[O-].Cl,-56.7
9,CC1CCCC(C)N1C(=O)Cn1cc(C#N)c2ccccc21 (stereo not shown),9.8
10,O=C(c1ccc(Cl)c(S(=O)(=O)N2CCCCC2)c1)N1CCCC(C(F)(F)F)C1 (stereo not shown),-31.8
11,COc1ccc(CNc2ccc3c(c2)ncn3C)cc1OC,15.8
12,Cc1cccc(NC(=O)c2cccc(NC(=O)Cc3cccs3)c2)c1,4.72
13,Br.CC(C)(C)C(=O)Cn1c(=N)n(Cc2ccccc2)c2ccccc21,-48.2
14,Cc1ccc(SCCNC(=O)c2ccc(CN3CCOCC3)cc2)cc1,-32.6
15,Cn1c(SCC2CCCO2)nnc1-c1ccc([N+](=O)[O-])cc1 (stereo not shown),-63.8
16,Cc1cc(C)nc(/N=C2\NC(=O)CC(C(=O)O)N2CCc2c[nH]c3ccccc23)n1 (stereo not shown),12.8
17,COc1ccc(-c2coc3cc(OC)cc(O)c3c2=O)cc1,24.5
18,Cl.N=c1ccn(Cc2cccc(Cl)c2)cc1,2.03
19,O=C(C1CC1)N1CCN(c2ccc([N+](=O)[O-])cc2-n2cccc2)CC1,-31
20,Cc1cc(=O)n(CC(=O)Nc2cc(Cl)ccc2C)c(C(C)C)n1,-1.59
21,O=C(O)CCN=C1CCCc2ccccc2N1,7.26
22,CN(C)c1ccc(/C=N/NC(=O)c2ccco2)cc1,1

row,Compound,"hERG current change (%, negative = inhibition) at 10uM [%]"
1,CCN1CCN(S(=O)(=O)c2ccc(Cl)c(C(=O)Nc3ccccc3N3CCCCC3)c2)CC1,12.8
2,O=C(c1cccs1)N(Cc1ccc(Cl)cc1)C1CCS(=O)(=O)C1 (stereo not shown),-41.9
3,C(=N\N1CCN(c2ccccn2)CC1)/c1ccccn1,13.5
4,O=C(ONC1=NCCCCC1)c1ccc([N+](=O)[O-])cc1,-5.87
5,O=C(O)C(=O)O.OCCN1CCN(CC(O)COC(c2ccc(F)cc2)c2ccc(F)cc2)CC1 (stereo not shown),-61.9
6,CCn1c(SCC(N)=O)nc2sc3c(c2c1=O)CCCC3,1.24
7,Cc1cc(C)n(CC(O)COc2c(C)cccc2C)n1 (stereo not shown),-1.28
8,O=C(Nc1nccs1)C1CCN(S(=O)(=O)c2cccs2)CC1,-24.1
9,COc1cc(SC)ccc1C(=O)Nc1ccc(Br)cn1,14.4
10,Oc1ccccc1/C=N/Nc1nccnc1Cl,-0.0796
11,O=C(Nc1cccc(F)c1)N1C2CCC1CC(O)(c1cccnc1)C2 (stereo not shown),24.1
12,Cc1ccc(N(CC(=O)N2CCN(c3ccc(F)cc3)CC2)S(=O)(=O)c2c(C)nn(C)c2C)cc1,-65.8
13,CC[N+](CC)(CC)CC(=O)Nc1ccc(SC(F)F)cc1.[Cl-],-3.41
14,N#Cc1cc2cc3c(cc2nc1NCCNC(=S)NCCCN1CCOCC1)OCO3,14.2
15,CC1CCN(CCCOc2ccc(Cl)cc2Br)CC1,-76.3
16,CC(C)C[C@H](NC(=O)[C@H](Cc1ccccc1)n1c(=O)[nH]c2ccccc2c1=O)C(=O)N1CCC[C@H]1C(=O)O,6.16
17,COc1ccc(C(=O)CSc2nnc(-c3ccoc3C)n2CC2CCCO2)cc1 (stereo not shown),-11.7
18,CC1CCN(CCOc2ccc(C(=O)c3ccccc3)cc2)CC1.O=C(O)C(=O)O,-47.5
19,COc1cccc2sc(N(CCCN(C)C)C(=O)c3ccc(S(=O)(=O)N4CCCc5ccccc54)cc3)nc12.Cl,-68.3
20,O=C(CN(C(=O)c1csnn1)c1cccc2ccccc12)NCc1ccccc1,0.271
21,CCOC(=O)N/N=C/C(Cl)=C/c1ccccc1,0.407
22,O=C(Oc1ccc(-c2nnco2)cc1)N1CCOCC1,1.23

row,Compound,"hERG current change (%, negative = inhibition) at 10uM [%]"
1,O=S(=O)(Cc1ccccc1)NCC1CCCN(Cc2ccc(F)c(F)c2)C1 (stereo not shown),-44.2
2,Cc1c(C#N)c2ncnc(N)c2n1-c1ccccc1,5.64
3,COCCN1Cc2cccc(C(=O)Nc3ccc4c(c3)OCCO4)c2C1=O,-5.24
4,O=C(NCc1cccc(Cl)c1)c1ccc(CS(=O)Cc2ccc(Cl)cc2)o1 (stereo not shown),-62.1
5,O=C(CN1CCC(c2nc3ccccc3[nH]2)CC1)NCc1ccc2c(c1)OCO2,-84.3
6,CCCCc1cc(=O)oc2cc(C)cc(OCC(=O)Nc3ccccn3)c12,28.6
7,CCOc1ccc(N(CC(=O)Nc2ccc(OC)cc2)S(C)(=O)=O)cc1,3.39
8,COc1ccc(C(=O)Nc2ccc(-c3nnn(CC(=O)N4CCN(C(=O)c5ccco5)CC4)n3)cc2)cc1,7.09
9,COc1cc(C2Nc3ccccc3C(=O)N2c2ccccc2)c(Br)cc1OCC(=O)O (stereo not shown),0.108
10,CCCNC(=O)C(Cc1cccc(OC)c1)NC(=O)c1ccc(C#N)cc1 (stereo not shown),-7.8
11,CCN(CC)c1ccc(CN2CCC(C(=O)NCc3ccc(C)cc3)CC2)cc1.O=C(O)C(=O)O,-65.3
12,CC1(C)Cc2c(C#N)c(NCCO)nc(-c3ccco3)c2CO1,-4.23
13,CCCN1C2CCCC1CC(NC(=S)Nc1cc(C)ccc1C)C2 (stereo not shown),11.6
14,Cc1ccc(C(=O)NCCCN2CCOCC2)o1,30.3
15,O=[N+]([O-])c1ccc(-n2nnnc2-c2ccccc2)cc1,-21.3
16,COc1ccc(N2CCN(C(=O)Cn3cnc4c(cnn4-c4ccc(C)cc4)c3=O)CC2)cc1,-9.24
17,O=C(NCc1ccc(Cl)cc1)C1CCN(c2cnccn2)CC1,-59.9
18,Cc1cc(Cl)ccc1OCCCC(=O)NN,13.8
19,O=C(NC(=O)N1CCOCC1)c1ccccc1,8.08
20,O=C(CN1CCCCCC1)Nc1ccc(F)c(F)c1.O=C(O)C(=O)O,-22.4
21,CCOC(=O)C1(CCc2ccccc2)CCN(Cc2cnc(N(C)C)s2)CC1,-83
22,CCn1c(SCC(=O)N2CCCc3ccccc32)nc2ccccc2c1=O,-18.7

row,Compound,"hERG current change (%, negative = inhibition) at 10uM [%]"
1,COc1ccc(NC(=S)NC2CC3CCCC(C2)N3C2CC2)cc1 (stereo not shown),-41.3
2,Cc1ccc(NC(=O)CSc2nnc(-c3ccco3)c(-c3ccco3)n2)cc1,-64.9
3,O=C(CC1SC(N2CCCCC2)=NC1=O)Nc1ccc(C(=O)O)cc1 (stereo not shown),22.1
4,N=c1c2c(ncn1Cc1ccco1)Oc1cc(O)ccc1C2c1ccccc1 (stereo not shown),-74.1
5,CCCOc1ccc(/C=N\NC(=O)CCc2n[nH]c(=O)[nH]c2=O)cc1OC,2.51
6,O=C(N/N=C/c1cccc(O)c1)c1ccc(COc2cccc3cccnc23)cc1,22.8
7,O=C(NC(=S)N1CCN(c2ccc(Cl)cc2[N+](=O)[O-])CC1)c1ccco1,-68.4
8,CC(C)NC(=O)c1cc(-c2cccs2)on1,-4.89
9,Fc1cccc(F)c1/C=N/NC(=S)Nc1cccnc1,-14.3
10,Cc1c(C(C)NC(=O)c2cc(COc3cccc4cnccc34)on2)cnn1C (stereo not shown),-55.6
11,COc1ccc(N2CCCC2)c(NC(=O)c2ccc([N+](=O)[O-])o2)c1,14
12,C[C@H]1CN=C(N(C)C)N1CC1CCCCC1,7.73
13,CCOC(=O)c1sc(=S)n(C)c1NC(=O)c1ccc(OC)cc1,17.4
14,CCOc1ccc(-c2cc(C)[n+](CCN3CCOCC3)c(-c3ccc(OCC)cc3)c2)cc1.[O-][Cl+3]([O-])([O-])[O-],-41.4
15,COc1ccc([C@H]2CC(=O)C=C(c3ccc(Cl)cc3C)C2)cc1,4.03
16,O=C(N/N=C\c1ccc(COc2ccc([N+](=O)[O-])cc2)o1)c1ccc(Cl)cc1,-67.6
17,CN(CC(=O)Nc1ccc(Cl)c(Cl)c1)C1CCCCC1.O=C(O)C(=O)O,-7.28
18,Cn1cnnc1SCc1cccc(Br)c1,0.347
19,CCCn1c2ccccc2c2nnc(SCCN3CCOCC3)nc21,-9.15
20,CCn1c2ccccc2c2cnc(N=CN(C)C)c(C#N)c21,-24
21,COc1ccc(-n2c(Cc3ccccc3)nnc2SCc2ccc([N+](=O)[O-])cc2)cc1,-68.4
22,COC(=O)c1c(NC(=O)CSc2nnnn2-c2ccccc2)sc2c1CCC(C(C)(C)C)C2 (stereo not shown),-1.38
